# High-throughput results (PubChem)
# SMARCA2 act – SMARCA2 (BRM) function activators, primary screen, cell-based, luminescence, high throughput; hit rate 1% among 370,000; MG213 cells, MMTV-luciferase reporter, dexamethasone, overnight; activation, % at 9.1 µM; in the data active = activation above about 7.8%;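 also: 0% = vehicle wells and 100% = reference activator wells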
# hcDAF12 agonist – H. contortus DAF-12 nuclear receptor activators, primary screen, cell-based, luminescence, HEK293, lit1-tk-luc reporter; hit rate 1.4% among 370,000; activation, % at 6.8 µM; HEK293 hcDAF-12 lit1-tk-luc reporter; 0% DMSO, 100% Δ7-dafachronic acid;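 active = activation above the mean of all tested compounds plus 3 SD, cut at about 5.5% in these data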;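 also: 100% = response to 3 µM Δ7-dafachronic acid high control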
# hgDAF-12 ag – H. glycines DAF-12 receptor agonists, primary screen, cell-based, luminescence, HEK293, GAL4 fusion, UAS-luciferase; hit rate 1.8% among 370,000; activation, % at 6.8 µM; HEK293 GAL4-hgDAF12 UAS-luciferase reporter, agonist luminescence; normalized to butyrate control; Nuclear hormone receptor DAF-12 (Heterodera glycines), GAL4 fusion; AID 687014, 2013;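 active = activation above a cutoff set at the mean of all screened compounds plus 3 SD, cut at about 10% in these data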;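 also: 0% = DMSO wells and 100% = sodium butyrate wells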
# DAX1 inh-1 – DAX1 (NR0B1) inhibitors, primary screen, cell-based, HEK293, Gal4-DAX1, luciferase luminescence. HEK293 Gal4-DAX1 luciferase reporter. Nuclear receptor subfamily 0 group B member 1 (Homo sapiens), P51843. inhibition, % at 6.75 µM. hit rate 0.99% among 340,000;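 active = inhibition above the mean over all tested compounds plus 3 SD, cut at about 4.2% in these data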;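 also: 0% = DAX1-transfected cells with DMSO and 100% = empty-vector control cells with DMSO; inhibition shows as a rise in luminescence from relieved DAX1 repression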
# DAX1 inh-2 – DAX1 (NR0B1) inhibitors on StAR promoter, primary screen, cell-based, luminescence, SF-1 (NR5A1), full-length DAX-1; HEK293T StAR-luciferase reporter, SF-1/DAX-1 repression relief; inhibition, % at 6.8 µM; hit rate 1.1% among 370,000; AID 652010, 2013;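 active = inhibition above the mean over all tested compounds plus 3 SD, cut at about 3.6% in these data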;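 also: 0% = DAX-1 cells with DMSO and 100% = cells lacking DAX-1 with DMSO; higher inhibition means more luminescence from relief of DAX-1 repression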
# ssDAF-12 act – S. stercoralis DAF-12 nuclear receptor activators, primary screen, cell-based, luminescence, HEK293, GRIP1 co-expression, lit1-tk-luc. Nuclear hormone receptor DAF-12 (Strongyloides stercoralis). HEK293 ssDAF-12/GRIP1 lit1-tk-luc reporter; % of 3 µM dafachronic acid response. activation, % at 6.8 µM. hit rate 1% among 370,000;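 active = activation above the mean over all tested compounds plus 3 SD, cut at about 0.9% in these data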;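 also: 0% = DMSO-only wells and 100% = 3 µM delta7-dafachronic acid wells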
# DAX1 inh confirm – DAX1 (NR0B1) inhibitors relieving SF-1 repression, confirmation, cell-based, luminescence, HEK293T, full-length DAX-1, SF-1 activated StAR promoter. shares compounds with DAX1 inh-2. HEK293T StAR-promoter luciferase reporter, SF-1/DAX-1 repression. inhibition, % at 6.8 µM. hit rate 87% among 2,400;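 active = inhibition above the average of every tested compound plus 3 SD, cut at about 3.8% in these data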;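 also: 0% = DAX-1 cells with DMSO and 100% = no DAX-1 control cells with DMSO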
# Target sequence (P51843 whole entry, looked up): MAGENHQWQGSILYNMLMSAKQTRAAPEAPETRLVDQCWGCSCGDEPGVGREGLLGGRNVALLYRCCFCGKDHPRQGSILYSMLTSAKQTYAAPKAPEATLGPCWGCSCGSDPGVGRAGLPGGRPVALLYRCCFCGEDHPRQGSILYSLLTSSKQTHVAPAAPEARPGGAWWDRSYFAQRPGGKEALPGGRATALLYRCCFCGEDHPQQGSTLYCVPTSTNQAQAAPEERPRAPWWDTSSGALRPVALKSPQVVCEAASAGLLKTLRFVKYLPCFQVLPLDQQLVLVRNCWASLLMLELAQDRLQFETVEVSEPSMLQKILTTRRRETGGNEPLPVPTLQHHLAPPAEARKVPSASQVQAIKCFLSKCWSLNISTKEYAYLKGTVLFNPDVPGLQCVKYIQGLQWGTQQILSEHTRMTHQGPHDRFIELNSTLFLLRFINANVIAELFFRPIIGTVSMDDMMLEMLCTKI
# SF1 AF2mut Luc – StAR reporter signal changes without DAX1, counter-screen for DAX1 inhibitor project, cell-based, luminescence, AF-2 mutant SF-1, transactivation | shares compounds with DAX1 inh-2 | HEK293 StAR-luciferase, SF-1 AF2 mutant | inhibition, % at 6.8 µM | hit rate 78% among 2,400;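 active = inhibition above the mean of all tested compounds plus 3 SD, cut at about 3% in these data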;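 also: 0% = DAX-1 transfected cells with DMSO and 100% = cells without DAX-1 with DMSO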
# SMARCA2 act conf – SMARCA2 (BRM) function activators, confirmation, cell-based, luminescence, triplicate | shares compounds with SMARCA2 act | MG213 cells, MMTV-luciferase with dexamethasone, overnight; MG213 cells expressing E1A, Rb sequestered; DMSO wells 0%, reference activator 100% | activation, % at 9.1 µM | hit rate 30% among 3,500;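 active = activation above its plate's cutoff, the mean activation of tested wells plus 3 SD, cut at about 7.9% in these data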
# VP16 Luc act – GAL4-VP16 luciferase reporter activation, counter-screen for SMARCA2 (BRM) activator project, cell-based, pG5luc, luminescence, high throughput; shares compounds with SMARCA2 act; HEK293 GAL4-VP16 pG5luc reporter; scaled: DMSO wells 0%, SAHA wells 100%; activation, % at 9.1 µM; hit rate 41% among 3,500; AID 686939, 2013;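 active = activation above the solvent-only control well mean plus 3 SD, averaged across control plates, cut at about 5.2% in these data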
# LXRb hcDAF ctr – LXR agonists, Gal4 luciferase reporter, confirmation, counter-screen for hcDAF-12 agonist project, cell-based, luminescence, HEK293, H. contortus campaign. HEK293 Gal4-LXR tk-luc reporter, 24 h; normalized: DMSO 0%, positive control 100%. shares compounds with hcDAF12 agonist. activation, % at 6.8 µM. 3,400 tested, under 10 active. AID 743027, 2013;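 active = mean percent activation of the reporter above a cutoff set as the average over tested compounds plus their standard deviation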
# hcDAF12 ag – H. contortus DAF-12 receptor agonists, confirmation, cell-based, luminescence, HEK293, lit1-tk-luc, triplicate | AID 743032, 2013 | hit rate 61% among 3,400 | HEK293 hcDAF-12 lit1-tk-luc reporter; % of Δ7-dafachronic acid response | shares compounds with hcDAF12 agonist | activation, % at 6.8 µM;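 active = mean activation across triplicate tests above the threshold derived from the earlier primary screen, cut at about 5.5% in these data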;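 also: 0% = DMSO only wells and 100% = 3 µM Δ7-dafachronic acid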
# hgDAF12 conf – H. glycines DAF-12 receptor agonists, confirmation, cell-based, luminescence, HEK293, GAL4-LBD fusion; shares compounds with hgDAF-12 ag; HEK293 GAL4-hgDAF12 luciferase reporter, agonist mode; percent of butyrate response; activation, % at 6.8 µM; hit rate 80% among 3,300; AID 743050, 2013;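 active = mean activation over triplicate wells above the hit cutoff derived from the earlier primary screen, cut at about 11% in these data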;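 also: 0% = DMSO low control and 100% = 2 mM sodium butyrate high control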
# LXR ag 2 – LXR agonists, Gal4 luciferase reporter, confirmation, counter-screen for hgDAF-12 agonist project, cell-based, luminescence, HEK293, H. glycines campaign; shares compounds with hgDAF-12 ag; 24 h; activation, % at 6.8 µM; 3,300 tested, under 10 active; AID 743051, 2013;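 active = mean activation of the triplicate above a set limit carried over from the primary screen, none filed active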
# * hit, by the source's call; . = no result given. A selection: hits, their analogues and other compounds. The true share with any hit is near 4.8%.
SMILES,SMARCA2 act,hcDAF12 agonist,hgDAF-12 ag,DAX1 inh-1,DAX1 inh-2,ssDAF-12 act,DAX1 inh confirm,SF1 AF2mut Luc,hgDAF12 conf,LXR ag 2,others
COc1ccc(/C=C/c2nc(-c3ccccc3O)n[nH]2)cc1,3,6.5*,20*,2,4.6*,0,14*,8.4*,18*,0,
COCC(=O)Nc1c(C(=O)Nc2ccc3c(c2)OCCO3)oc2ccccc12,-1,3,17*,1,4.6*,-1,8.6*,5.9*,18*,1,
O=C(/C(C=Nc1ccc(Br)cc1)=C(/O)c1ccco1)C(F)(F)F,7,5,19*,0,5.3*,0,17*,-3,16*,1,
CCOc1ccc(/C=N/Nc2ccccn2)cc1OC,2,2,16*,2,6.7*,0,8.3*,4.4*,13*,0,
CC(/C=N/NC(=O)c1ccco1)=C\c1ccccc1,9.4*,6,18*,1,6.0*,0,18*,9.0*,14*,1,SMARCA2 act conf=11*;VP16 Luc act=6.1*
CC(=O)c1cccc(Nc2c([N+](=O)[O-])c(=O)oc3ccccc23)c1,-2,2,-1,2,0,-1,.,.,.,.,
O=C(Nc1ccc2c(c1)OCCO2)c1ccc2ccccc2n1,7,21*,20*,3,10.0*,2.7*,13*,8.2*,22*,1,LXRb hcDAF ctr=2;hcDAF12 ag=16*
CC(=O)C12CCCCC1CC1C3CC(C)C4(O)CC(=O)CCC4(C)C3CCC12C (configuration not stated),-3,1,0,-2,0,-1,.,.,.,.,
CNC(=O)Cn1c(C)cc(=O)c2cccc(OC)c21,0,-1,-1,.,0,-1,.,.,.,.,
O=C(N/N=C/c1cccc2cccnc12)c1ccccc1O,-6,-2,-10,-4,-2,-1,.,.,.,.,
O=C(NC(=S)Nc1ccc2c(c1)OCCO2)c1ccccc1,9.7*,4,14*,1,4.7*,0,16*,8.7*,21*,1,SMARCA2 act conf=5;VP16 Luc act=9.1*
CN(/N=C/c1cccnc1)c1cnc2ccccc2n1,9.0*,12*,20*,2,7.3*,4.2*,11*,5.8*,17*,1,SMARCA2 act conf=19*;VP16 Luc act=11*;LXRb hcDAF ctr=1;hcDAF12 ag=10*
Cn1nc2sc3ccccc3n2c(=O)c1=O,-5,4,2,0,0,-1,.,.,.,.,
Cc1c(C(c2ccc(N(C)C)cc2)c2c(C)n(C)n(-c3ccccc3)c2=O)c(=O)n(-c2ccccc2)n1C,-3,-1,-8,-1,0,-2,.,.,.,.,
C=CCOc1ccc(/C=N/Nc2ccccn2)cc1OC,9.0*,1,14*,2,5.3*,-1,4.7*,3,11*,0,SMARCA2 act conf=9.2*;VP16 Luc act=11*
O=C(N/N=C/c1cc(Cl)ccc1O)c1cccnc1,-1,-3,-10,-4,-2,-2,.,.,.,.,
O=C(Nc1nc(-c2ccc3c(c2)OCCO3)cs1)c1ccco1,4,10.0*,14*,1,12*,1,11*,7.0*,17*,1,LXRb hcDAF ctr=1;hcDAF12 ag=4
COc1ccc(NC(=S)NC23CN4CN(CN(C4)C2)C3)cc1,-1,-2,1,0,0,-1,.,.,.,.,
NC(=Nc1ccccc1)NC(=O)c1nc(Cl)c(N)nc1N,9.2*,1,17*,3,5.4*,-1,8.2*,6.4*,14*,1,SMARCA2 act conf=27*;VP16 Luc act=11*
CC(Sc1nnc(NC2CC2)s1)C(=O)Nc1ccc(N2CCOCC2)cc1 (configuration not stated),-2,0,1,-1,1,-1,.,.,.,.,
O=C(Nc1ccc(N2CCCC2)cc1)c1ccc(Br)cc1,2,0,-4,2,0,0,.,.,.,.,
C(=N\Nc1ccccn1)/c1ccc2c(c1)OCCO2,2,6.0*,27*,1,5.6*,1,15*,9.4*,22*,1,
